# In PubChem BioAssay (NCI):
# This is part of a sample that, as a whole, favours compounds with a hit. Of some 83,000 tested, about 20% had one in any assay.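 Treatment: one concentration, 48 hours, 96-well format. Scoring: percent growth, with anything below 10 considered active.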 The source made the active and inactive calls.
# Test system: M14 melanoma
# Assay: NCI-60 one-dose screen, 48 h (100 = growth as untreated, 0 = no growth, -100 = all killed)
# Conditions: 10 µM unless noted
row,Structure (SMILES),growth
1,Cc1nn(-c2ccccc2)c(Cl)c1/C=C/C(=O)c1ccc(F)cc1,80.6% (inactive)
2,COc1cc2oc(-c3cccc(C(=O)Nc4ccc(Br)cc4)c3)cc(=O)c2c(OC)c1OC,27% (inactive)
3,CC1=C(C(=O)/C=C/c2c[nH]c3ccccc23)C(c2ccccc2)NC(=S)N1 (stereo not drawn),94.4% (inactive)
4,CCCCCN1C=C/C(=C\C(=O)N(C)c2ccc(Oc3ccccc3)cc2)c2ccccc21,94.1% (inactive)
5,Cn1cc(-c2nc(-c3c[nH]c4c(Cl)nccc34)cs2)c2cc(Br)ccc21,73.5% (inactive)
6,COc1ccc(/C=C2\Oc3cc(OCCCN4CCCCC4)ccc3C2=O)cc1OC,98.7% (inactive)
7,Cc1cc2nc3c4cc(C=O)ccc4n(CCN(C)C)c3nc2cc1C,15.8% (inactive)
8,S=c1cc(S)c2cc(Br)ccc2[nH]1,90% (inactive)
9,O=C(/C(=C\c1ccc([N+](=O)[O-])cc1)S(=O)Cc1ccc(Cl)cc1)c1ccc(Cl)cc1 (stereo not drawn),63.3% (inactive)
10,COc1cc(CC(=O)c2ccc(O)c(OC)c2)ccc1O,102% (inactive)
11,O=C(NCCc1ccccc1)Nc1ccc2cc3ccc(NC(=O)NCCc4ccccc4)cc3nc2c1,33.8% (inactive)
12,C=C(C)[C@@H]1CC[C@]2(C(=O)N3CCN(C)CC3)CC[C@]3(C)[C@H](CC[C@@H]4[C@@]5(C)C/C(=C/c6cccnc6)C(=O)C(C)(C)[C@@H]5CC[C@]43C)[C@@H]12,69.5% (inactive)
13,COc1cc2nc(-c3ccc(Cl)cc3)cc(OCCCN3CCC(O)CC3)c2cc1OC,-48% (active)
14,O=S(=O)(NCCNc1nccc(-c2c(-c3cccc(O)c3)nc3occn23)n1)c1ccccc1,29.4% (inactive)
15,NC(=NCCCOc1ccc(F)cc1)Nc1ccc(Cl)cc1,52.7% (inactive)
16,C#Cc1cccc(NC(=O)c2cccc(NC(=O)CCl)c2)c1,0.864% [8.25 µM] (active)
17,CCN1Cc2nc3sc(C)c(C)c3c(=O)n2C=C1C,27.5% (inactive)
18,O=C1Nc2cc(-c3cccc([N+](=O)[O-])c3)ccc2/C1=C/c1ccc[nH]1,89.8% (inactive)
19,C[C@H]1[C@H](C)CC[C@]2(C(=O)NCC#CCN3CCN(C)CC3)CC[C@]3(C)C(=CC[C@@H]4[C@@]5(C)Cc6c([nH]c7ccccc67)C(C)(C)[C@@H]5CC[C@]43C)[C@H]12,71.3% (inactive)

row,Structure (SMILES),growth
1,COc1cc(/C=C/c2cc(O)c(C(C)=O)c(O)c2)cc2c1O[C@]1(C)CC[C@@H](O)C(C)(C)[C@H]1C2,51.5% (inactive)
2,N#CC1=C(N)Oc2c(cnn2-c2ccc([N+](=O)[O-])cc2[N+](=O)[O-])C1c1ccccc1 (stereo not drawn),95.3% (inactive)
3,COc1ccc(C(=O)c2cc(C)c(OC)c(C)c2)c(OC)c1N(C(=O)CCl)C(=O)CCl,-20.7% (active)
4,CCC(=O)Oc1ccc(/C(=C(\C)c2ccccc2)c2ccc(OCCN3CCCCC3)cc2)cc1,72.3% (inactive)
5,Cc1ccc(NC(=O)c2cc(-c3nc4ccccc4s3)c(=O)n(NS(=O)(=O)c3ccc(Cl)cc3)c2N)cc1,99.4% (inactive)
6,O=C1Nc2ccc(F)cc2/C1=C\c1c(-c2ccccc2)nc2ccccn12,48.7% (inactive)
7,O=C(NO)c1ccc(-n2nc(-c3ccccc3)c3ccccc32)cc1,57.2% (inactive)
8,O=C1Nc2ccccc2/C1=C\c1c(-c2ccc(F)cc2)nc2ccccn12,53.2% (inactive)
9,Oc1cccc(CCc2ccc(Oc3cc(CCc4cccc(O)c4)cc(O)c3O)cc2)c1,81.2% (inactive)
10,CCCCCCCC(=O)OCC/C=C/C1OC1C1OC(=O)/C=C\C=C\C(=O)N(C(C)=O)C(=O)/C=C(/C)CCC2OC2C1OC(=O)NC(C)=O (stereo not drawn),81.7% (inactive)
11,Cc1ccc(NS(=O)(=O)c2ccc(-c3cnc(C4CC4)o3)cc2)cc1C(F)(F)F,48.6% (inactive)
12,CNC(=O)c1cncc(Cn2nc(C)c(NC(=O)c3ccc(COc4ccc(C(F)(F)F)cc4C)cc3)c2C)c1,73.3% (inactive)
13,Cc1cc(C)c(S(=O)(=O)Oc2ccccc2[N+](=O)[O-])c(C)c1,14.2% (inactive)
14,C=C1C(=O)O[C@H]2[C@H]1CC/C(CNC(=O)C(C)c1ccc(CC(C)C)cc1)=C\CC[C@@]1(C)O[C@@H]21 (stereo partly drawn),-74.3% (active)
15,NC(=S)N1N=C(c2ccccc2)CC1c1cn(-c2ccccc2)nc1-c1ccc(OCc2ccccc2)cc1 (stereo not drawn),101% (inactive)
16,CN1CCN(C(=O)[C@]23CCC(C)(C)C[C@H]2C2=CC[C@@H]4[C@@]5(C)C/C(=C/c6cccnc6)C(=O)C(C)(C)[C@@H]5CC[C@@]4(C)[C@]2(C)CC3)CC1,57.5% (inactive)
17,O=C1Nc2cc(-c3cccc(O)c3)ccc2/C1=C/c1ccc[nH]1,16.9% (inactive)
18,COc1ccc(/C=C/c2nc(Nc3ccc(S(=O)(=O)NC(C)=O)cc3)c3ccccc3n2)cc1,45.5% (inactive)
19,CCNC(=O)Oc1ccc(/C(=C(\C)c2ccccc2)c2ccc(OCCN3CCCCC3)cc2)cc1,-2.47% (active)
